# Screening results as filed in PubChem BioAssay.
# Compounds with a hit are over-represented: about 4% of the library has one in this group of screens.
# Mtb FBA inh – Mtb fructose-bisphosphate aldolase inhibition | inhibition, % at 1 µM | purified M. tuberculosis FBA, fluorescence read-out | AID 588726 | 360,000 tested, 2.3% active;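 also: 0% = vehicle and 100% = reference inhibitor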
# GDH-TPI counter-1 – inhibits GDH-TPI coupling enzymes, artifact for Mtb FBA screen. GDH-TPI coupled enzyme counterscreen, NADH absorbance. inhibition, % at 4.8 µM. 360,000 tested, 1.2% active. AID 588335; in the data active = inhibition above about 30%;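 also: 0% = DMSO wells and 100% = wells lacking the enzyme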
# RecA splice inh – inhibitors of M. tuberculosis RecA intein splicing. inhibition, % (test concentration not listed). P9WHJ3. 290,000 tested, 0.75% active. cell-free RecA intein splicing, fluorescence; in the data active = inhibition above about 30%;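 also: 0% = vehicle wells and 100% = reference inhibitor control wells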
# Target sequence (P9WHJ3 whole entry, looked up, canonical isoform): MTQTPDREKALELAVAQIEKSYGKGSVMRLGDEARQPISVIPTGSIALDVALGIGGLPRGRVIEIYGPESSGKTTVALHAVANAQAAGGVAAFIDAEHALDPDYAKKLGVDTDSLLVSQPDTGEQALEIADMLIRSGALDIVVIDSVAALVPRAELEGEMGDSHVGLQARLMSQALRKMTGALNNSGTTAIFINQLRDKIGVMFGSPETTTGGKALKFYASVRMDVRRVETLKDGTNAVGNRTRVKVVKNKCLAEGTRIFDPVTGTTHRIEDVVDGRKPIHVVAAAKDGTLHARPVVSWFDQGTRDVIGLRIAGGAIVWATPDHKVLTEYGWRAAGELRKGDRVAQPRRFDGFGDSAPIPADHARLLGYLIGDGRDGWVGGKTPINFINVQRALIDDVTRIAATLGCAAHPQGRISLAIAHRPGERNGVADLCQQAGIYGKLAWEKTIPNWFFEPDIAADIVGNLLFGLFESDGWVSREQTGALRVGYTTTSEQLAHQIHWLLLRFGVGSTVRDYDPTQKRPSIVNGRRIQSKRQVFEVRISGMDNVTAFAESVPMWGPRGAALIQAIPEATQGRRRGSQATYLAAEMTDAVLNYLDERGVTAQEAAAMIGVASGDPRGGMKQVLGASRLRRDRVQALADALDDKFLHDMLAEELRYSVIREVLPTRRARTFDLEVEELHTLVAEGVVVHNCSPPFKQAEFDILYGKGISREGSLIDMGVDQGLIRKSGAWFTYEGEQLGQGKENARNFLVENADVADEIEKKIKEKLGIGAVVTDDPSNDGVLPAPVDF
# Mtb UGM inh – Mtb UDP-galactopyranose mutase inhibition; P9WIQ1; purified UGM, fluorescence polarization probe displacement; inhibition, % at 10 µM; 320,000 tested, 0.06% active; in the data active = inhibition above about 10%, passing the limit was not always enough
# Mtb bLac sens – beta-lactam sensitization of Mtb H37Rv | M. tuberculosis H37Rv growth with meropenem, percent inhibition | inhibition, % at 25 µM | 330,000 tested, 0.27% active | AID 434955; call rule not given here;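 also: growth measured after seven days incubation then overnight dye step; 0% = bacteria only wells and 100% = bacteria with antibiotic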
# Rv3671c protease – inhibitors of M. tuberculosis serine protease Rv3671c; inhibition, % at 5.96 µM; AID 2606; 320,000 tested, 0.048% active; in the data active = inhibition above about 38%;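 also: extracellular domain of Rv3671c used as enzyme; 0% = enzyme with DMSO and 100% = no enzyme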
# Mtb FBA inh conf – Mtb FBA inhibition, confirmed. purified M. tuberculosis FBA, fluorescence read-out. 5,600 tested, 78% active. shares compounds with Mtb FBA inh. AID 651616. inhibition, % at 1 µM;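 also: 0% = vehicle wells and 100% = reference inhibitor wells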
# GDH-TPI counter-2 – inhibits GDH-TPI coupling enzymes, flagging Mtb FBA hits; shares compounds with Mtb FBA inh; GDH-TPI coupled enzyme counterscreen, fluorescence; inhibition, % at 1 µM; 5,600 tested, 81% active; AID 652141; in the data active = inhibition above about 10%
# * hit, by the source's call; ? = inconclusive; . = not tested or not shown; + = active, no number. Rule as the data show it, unless noted: active = inhibition above about 27%; inactive = the rest.
SMILES,Mtb FBA inh,GDH-TPI counter-1,RecA splice inh,Mtb UGM inh,Mtb bLac sens,Rv3671c protease,Mtb FBA inh conf,GDH-TPI counter-2
N#Cc1nc(-c2ccccc2)oc1NCc1ccco1,101*,17,1,-1,0,8,59*,50*
COc1ccc(C(C#N)=Cc2ccc(N(C)CCC#N)cc2)cc1,-3,18,.,.,.,.,.,.
O=C(CSc1nc(=O)n(CCCN2CCOCC2)c2c1CCC2)Nc1ccc([N+](=O)[O-])cc1,-1,19,2,4,-9,5,.,.
Cc1cc(OCC(=O)NCc2ccncc2)c2c3c(c(=O)oc2c1)CCC3,26,2,-1,-6,4,-4,.,.
COc1ccc(CN(C)CCCn2cnc3c(OC)ncnc32)cc1OC,0,-3,.,.,.,.,.,.
CC(=O)c1cccc(NC(=O)Cn2cnc(S(=O)(=O)N3CCC(C)CC3)c2)c1,1,18,-2,1,2,5,.,.
COc1cc(/C=N\NC(=O)CNC(=O)C2COc3ccccc3O2)ccc1O (centres undefined),1,24,-1,2,0,-16,.,.
Cc1cccc2nc(-c3cccnc3)c(NCCC(C)C)n12,29*,4,4,0,-10,-11,+,+
CN(C)c1ccc(-c2nc3cc(N)ccc3o2)cc1,36*,49*,-45,2,87,.,70*,55*
Clc1ccc(-n2nnc(-c3cccnc3Cl)n2)cn1,5,12,1,3,-5,-3,.,.
CC(=O)O[C@H](COc1c2ccoc2cc2oc(=O)ccc12)C(C)(C)O,45*,12,.,0,-1,8,0,-6
CNC[C@@H]1OCc2ccccc2-c2ccccc2C(=O)N([C@H](C)CO)C[C@@H]1C,1,5,.,.,.,.,.,.
CCN(C(=O)CSc1nc2ccc(Cl)cc2[nH]1)C1CCS(=O)(=O)C1 (centres undefined),-1,12,.,1,-2,3,.,.
O=c1cc(-c2ccccc2)oc2cc(O)c(O)c(O)c12,-1,16,.,.,2,-3,.,.
O=S(=O)(NCCc1ccccc1)c1ccc(Br)cc1,0,-10,4,6,-6,-3,.,.
N#Cc1nc(-c2ccco2)oc1N1CCc2ccccc2C1,46*,23,3,1,8,3,52*,39*
O=c1ccc2cccc([N+](=O)[O-])c2[nH]1,2,.,.,.,.,.,.,.
COc1ccc(NC(=O)N(C)C[C@H]2Oc3cc(Br)ccc3S(=O)(=O)N([C@H](C)CO)C[C@@H]2C)cc1,-6,15,.,.,.,.,.,.
O=C(Nc1nc2ccccc2[nH]1)c1ccccc1O,47*,15,0,0,18,0,+,+
COc1ccc(-c2nc(C(N)=O)c3[nH]c(=O)n(-c4ccccc4OC)c3n2)c(OC)c1,7,25,3,0,2,-10,.,.
COc1ccc(-c2cc3ccccc3oc2=O)cc1,60*,13,-1,2,4,-8,+,+
CCS(=O)(=O)Nc1cccc(-c2nc3cccnc3s2)c1,3,5,0,-3,-8,2,.,.
O=C(NC(=S)Nc1ccc2[nH]c(=O)[nH]c2c1)c1ccccc1[N+](=O)[O-],-1,-1,2,-1,0,0,.,.
COc1cccc(-c2nnc(-c3ccco3)o2)c1,62*,7,1,.,-4,7,+,+
CCCCSc1nc2sc3c(c2c(=O)n1-c1ccccc1)CCN(C)C3,4,21,-1,1,?,-2,.,.
SMILES,Mtb FBA inh,GDH-TPI counter-1,RecA splice inh,Mtb UGM inh,Mtb bLac sens,Rv3671c protease,Mtb FBA inh conf,GDH-TPI counter-2
CC(/C=C/c1ccc(O)cc1)=N/O,67*,12,-5,-1,-3,1,-3,-3
COc1ccc(/C=N/Nc2nc(-c3cccnc3)nc3ccccc23)cc1OC,5,27,-8,0,-1,-1,.,.
COc1cc(-c2nc(CCNC(=O)c3ccco3)cs2)cc(OC)c1OC,37*,-1,0,-1,0,0,139*,112*
COc1ccc(-c2ccc3c(c2)S(=O)(=O)c2cccc(C(=O)NCCOc4ccccc4)c2C3=O)cc1OC,52*,11,.,9,-10,0,39*,29*
Cc1ccc(S(=O)(=O)Oc2ccccc2)cc1,1,-11,.,.,.,.,.,.
O=c1cc(-c2ccc(F)cc2)oc2ccccc12,-1,9,2,1,0,5,.,.
CC(C)(C)C1CCC(=NNC(=O)c2ccco2)CC1 (centres undefined),-1,6,0,3,8,-4,.,.
COc1cc(-c2cc(NC(C)=O)c3ncc(-c4ccc(C(C)=O)cc4)n3c2)cc(OC)c1OC,2,19,.,.,.,.,.,.
CCC(c1nnc(SCC(=O)NC2CCCCC2)n1Cc1ccccc1)N(C)C (centres undefined),43*,-7,11,-1,-1,-4,+,153*
CCN(CC)S(=O)(=O)c1cccc(C(=O)N/N=C/c2ccc(N3CCOCC3)cc2)c1,28*,26,-2,0,8,-3,-4,-2
Cc1c(C)c2ccc(OCC(=O)Nc3cccnc3)cc2oc1=O,22,19,-1,1,-8,1,.,.
Cc1cccc(CNC(=O)c2ccccc2N)c1,58*,-10,-5,-1,1,-1,137*,102*
O=C(N/N=C/c1ccsc1)c1c[nH]c2ccccc12,2,9,-3,-1,10,1,.,.
CCN(C(=O)c1coc(=O)c(Br)c1)c1ccc2c(c1)OCO2,80*,24,-2,0,87,-37,+,183*
COc1ccc2cc(C(=O)NCc3ccco3)c(=O)oc2c1,46*,33*,-4,-5,5,7,35*,26*
CSc1nc(O)c(Nc2ccccc2)c(=O)[nH]1,0,1,.,.,.,.,.,.
CCOC(=O)c1c(-c2ccc(Cl)cc2)cn2ccccc12,64*,24,-3,-2,-7,-2,+,172*
CCNC(=O)N1CCC(n2nccc2NC(=O)CCCc2ccccc2)CC1,4,-12,1,-2,-4,1,.,.
Cc1ccc(-c2cn3cccc(C)c3n2)cc1,27,3,-1,.,.,.,.,.
Cc1cccc(OCC(=O)Nc2ccccc2N2CCCC2)c1C,3,2,-3,0,55,6,.,.
O=C(O)c1ccccc1N/C=C\[N+](=O)[O-],32*,7,-1,3,-7,-1,71*,56*
